Laboratory results taken from PubChem BioAssay AID1654 (Sanford-Burnham Center for Chemical Genomics, 2009).
In all, about 290,000 compounds went through this assay and about 1,500 (0.52%) were called active. Rule as the data show it: active = inhibition above about 50%; inactive = the rest. This excerpt belongs to a sample that is enriched for actives.

Target: Dual specificity protein phosphatase 3 (Homo sapiens) (UniProt P51452)
Experiment: inhibition of human DUSP3 activity – biochemical, absorbance, uHTS, primary screen (AID 1654)
[1] = recombinant VHR phosphatase, pNPP absorbance, at 13.3 µM, stronger effect = higher value

Sequence of Dual specificity protein phosphatase 3 (Homo sapiens) (P51452 whole entry, looked up): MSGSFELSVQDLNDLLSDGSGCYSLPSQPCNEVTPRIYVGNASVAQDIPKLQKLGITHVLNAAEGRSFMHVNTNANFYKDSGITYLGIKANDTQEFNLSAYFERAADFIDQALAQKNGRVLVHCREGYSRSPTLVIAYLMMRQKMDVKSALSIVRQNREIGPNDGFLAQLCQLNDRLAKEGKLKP

CCS(=O)(=O)NCCc1ccc(OC)c(OC)c1
inhibition [1]: 3.5% (inactive)

CCOc1ccc(-c2noc(CCC(=O)NC3CCCC3)n2)cc1OC
inhibition [1]: 27.7% (inactive)

Cc1ccc(CSc2nnc(-c3cnccn3)n2C)cc1
inhibition [1]: 21.3% (inactive)

COCC1CCN(C(=O)C2CCC(=O)N(CC3CCCCC3)C2)CC1 (stereo unspecified)
inhibition [1]: 6.5% (inactive)

O=S(=O)(NC1CCCCC1N1CCC(O)CC1)c1ccc(Cl)cc1 (stereo unspecified)
inhibition [1]: 17.2% (inactive)

Cc1c(C(=O)NCCCc2ccccc2)cccc1[N+](=O)[O-]
inhibition [1]: 22.5% (inactive)

COc1cc2c(cc1OC)C(C)N(S(=O)(=O)c1cnc(Cl)c(Cl)c1)CC2 (stereo unspecified)
inhibition [1]: 51.2% (active)

Cc1c(CCC(=O)O)c(=O)oc2cc(OCc3ccc(Br)cc3)ccc12
inhibition [1]: 2.4% (inactive)

Cc1ccc(NC(=S)N(CCN2CCCCC2)Cc2ccco2)cc1C
inhibition [1]: 5.9% (inactive)

CCOc1ccccc1CN1CCN(C2CCC2)CC1CCO (stereo unspecified)
inhibition [1]: 6.5% (inactive)

CCn1c(=O)c(=O)n(CC)c2cc(S(=O)(=O)N3CCc4ccccc43)ccc21
inhibition [1]: 50.3% (active)

CCOCCCNCc1ccc(OCc2ccc(F)cc2)c(OC)c1
inhibition [1]: 23.4% (inactive)

CC(=O)N1CCc2cc(S(=O)(=O)NC3CCCCC3)ccc21
inhibition [1]: -7.7% (inactive)

COc1cc(C(=S)NCc2ccccc2)cc(Br)c1O
inhibition [1]: 25.9% (inactive)

Cc1ccc(S(=O)(=O)N(CC(O)CN2C(=O)NC(C)(C)C2=O)c2cccc([N+](=O)[O-])c2)cc1 (stereo unspecified)
inhibition [1]: 6.7% (inactive)

Cc1ccc2c(c1)N(CC(=O)N1CCCC(C)C1)C(=O)CO2 (stereo unspecified)
inhibition [1]: 7.4% (inactive)

COc1ccc(CCc2nc(-c3cccs3)no2)cc1
inhibition [1]: -3.6% (inactive)

NNC(=O)c1nnn(-c2nonc2N)c1CN1CCCC1
inhibition [1]: 52.8% (active)

COc1ccc(CN(C)C(=O)c2cc(-c3ccc(C)cc3C)nc3ccccc23)c(OC)c1OC
inhibition [1]: -8.1% (inactive)

COc1cc(NC(=S)N2CCCC(C)C2)cc(OC)c1OC (stereo unspecified)
inhibition [1]: 56.3% (active)

CC(=O)c1ccc(OC(=O)N2CCOCC2)cc1
inhibition [1]: 1.7% (inactive)

CCN(CC)c1ccc(NC(=O)CCc2nnc3ccc(N4CCCCC4)nn23)c(C)c1
inhibition [1]: 56.7% (active)

Cc1c(Cl)cccc1NC(=S)NCC(O)c1ccccc1 (stereo unspecified)
inhibition [1]: 2.3% (inactive)

N#Cc1ccccc1CN1C(=O)S/C(=C/c2cccn2-c2cccc(C(=O)O)c2)C1=O
inhibition [1]: 50.3% (active)

COC(=O)Cc1cnc(NC(=O)CSc2nc(C(C)C)cc(=O)[nH]2)s1
inhibition [1]: -28.8% (inactive)

Cc1ccc(CS(=O)(=O)CCC(=O)NCc2ccc(F)cc2)cc1
inhibition [1]: 57.9% (active)

Cc1cccc(C)c1NC(=O)C(Cl)C(=O)c1ccccc1 (stereo unspecified)
inhibition [1]: 0% (inactive)

O=C(Cn1nnc(-c2ccccc2)n1)N/N=C/c1ccc(-c2ccc(Cl)cc2)o1
inhibition [1]: 50.8% (active)

Cc1[nH]c2ccccc2c1/C=N\NC(=O)Cn1nnc(-c2ccccc2)n1
inhibition [1]: -6.7% (inactive)

Nc1nnnn1CC(=O)N/N=C/c1ccc(-c2cccc(Cl)c2)o1
inhibition [1]: 5.3% (inactive)

Cc1ccc(-c2nc(CS(=O)(=O)CC(=O)NCc3ccc4c(c3)OCO4)c(C)o2)cc1
inhibition [1]: 9.7% (inactive)

CN1C2CCC1/C(=C\c1ccccc1Cl)C(=O)/C2=C\c1ccccc1Cl
inhibition [1]: -0.2% (inactive)

CCc1ccc(/C=C2\SC(N3CCOCC3)=NC2=O)cc1
inhibition [1]: 19.9% (inactive)

Cc1ccc(N2CCN(C3=NC(=O)/C(=C\c4cccs4)S3)CC2)cc1
inhibition [1]: -10.9% (inactive)

Cc1ccsc1/C=C1\SC(N2CCOCC2)=NC1=O
inhibition [1]: 51% (active)

O=[N+]([O-])c1cc(C(F)(F)F)ccc1NCCc1ccncc1
inhibition [1]: -7.6% (inactive)

Cc1cc(C)n2nc(C(=O)NC(C)(C)C)nc2n1
inhibition [1]: 38.4% (inactive)

Cc1cc(C)n2nc(CNS(=O)(=O)c3c(F)c(F)c(F)c(F)c3F)nc2n1
inhibition [1]: 51.3% (active)

Cc1cc(C)n2nc(SCC(N)=O)nc2n1
inhibition [1]: 24.2% (inactive)

CCOC(=O)c1c(C)[nH]c(C2=NNC(=NC(C)COC)SC2)c1C (stereo unspecified)
inhibition [1]: 8.2% (inactive)

Cc1ccc2oc(C(=O)N3CCN(C)C[C@@H]3C(C)C)c(C)c2c1
inhibition (recombinant VHR phosphatase, pNPP absorbance; at 13.3 µM; stronger effect = higher value): 80.7% (inactive) | inhibition (recombinant VHR phosphatase, pNPP absorbance; measured here: average of confirmation repeats; at 13.3 µM; stronger effect = higher value): -20.8%

Cc1ccccc1OCC(=O)NNC(=O)c1cc(S(=O)(=O)N(C)C)ccc1N1CCCC1
inhibition [1]: -23.3% (inactive)

COCCNC(=O)c1ccc2c(c1)ncn2-c1ccc(C)c(Cl)c1
inhibition [1]: 5.8% (inactive)

COCCNC(=O)c1snc2ccc(Cl)cc12
inhibition [1]: 50% (active)

COCCNC(=O)c1ccc(S(=O)(=O)c2ccc(Cl)cc2)c(NC(C)=O)c1
inhibition [1]: 13.8% (inactive)

Cc1ccc(C(=O)O/N=C(\N)c2ccccn2)cc1Cl
inhibition [1]: 11.4% (inactive)

CC1CCN(S(=O)(=O)c2ccc(S(=O)(=O)NCc3cccnc3)cc2)CC1
inhibition [1]: 40% (inactive)

O=S(=O)(NCc1cccnc1)c1ccc(Br)s1
inhibition [1]: 35.9% (inactive)

O=S(=O)(NCc1cccnc1)c1ccc(Cl)nc1
inhibition [1]: 50.3% (active)

Cc1ccc(NC(=O)CN(C)C(=O)COC(=O)C(C)(C)Oc2ccc(Cl)cc2)cc1
inhibition [1]: -4.4% (inactive)

CC(=O)OCCN(CCCn1c(-c2ccncc2)nc2ccccc21)c1nc(-c2ccc(C)cc2)cs1
inhibition [1]: 9.5% (inactive)

COc1ccc(C(CCN(Cc2ccc(OC)c(OC)c2)C(=O)CCl)c2ccccc2)cc1 (stereo unspecified)
inhibition [1]: 0.4% (inactive)

Cc1ccc2c(c1)C(c1ccccc1)N(C(=O)c1ccc(F)cc1)CC(=O)N2 (stereo unspecified)
inhibition [1]: 23.9% (inactive)

Cc1ccc(/C=N/NC(=O)CSc2ccccn2)o1
inhibition [1]: -2.8% (inactive)

Cc1ccc(/C=N/NC(=O)CNC(=O)COc2ccccc2)o1
inhibition [1]: 52.9% (active)

CCOc1ccccc1/C=N/NC(=O)CNC(=O)COc1ccccc1
inhibition [1]: 26.2% (inactive)

CCOc1ccc(C(C(=O)NCCOC)N(CCOC)C(=O)CCC(=O)Nc2ccccn2)cc1 (stereo unspecified)
inhibition [1]: 36.3% (inactive)

CCCCc1ccc(NC(=S)NCCCN2CCOCC2)cc1
inhibition [1]: 52.9% (active)

CCOc1ccc2[nH]c(C(=O)N/N=C/c3cccc(OC)c3OC)cc2c1
inhibition [1]: 26.8% (inactive)

COc1cc(S(=O)(=O)N2CCN=C2c2ccccc2)ccc1Cl
inhibition [1]: 47.5% (inactive)

CCc1ccccc1NC(=O)/C(=C/c1ccccc1)c1ccccc1
inhibition [1]: -11.5% (inactive)

CCCCC(=O)NCc1ccc(F)cc1
inhibition [1]: -4.1% (inactive)

Cc1cc(C)cc(NC(=S)NCCCN2CCOCC2)c1
inhibition [1]: -2.7% (inactive)

Cn1c(CCNS(=O)(=O)c2ccc(F)cc2)nnc1SCc1cccnc1
inhibition [1]: 17% (inactive)

COc1ccc(N2CCC(N3CCN(C)C(CCO)C3)CC2)cc1 (stereo unspecified)
inhibition [1]: 6.5% (inactive)

Cc1cc(N2C(=O)C(O)=C(C(=O)c3ccc(C)o3)C2c2ccc(OCc3ccccc3)cc2)no1 (stereo unspecified)
inhibition [1]: 12.3% (inactive)

C/C(=N/O)c1ccc(N2C(=O)C3C4C=CC(C3C2=O)C2C3C(=O)N(c5ccc(/C(C)=N/O)cc5)C(=O)C3C42)cc1 (stereo unspecified)
inhibition [1]: -7.1% (inactive)

COc1ccc(CCNC(=O)C2CCCN(S(=O)(=O)c3ccc(OC)cc3)C2)cc1 (stereo unspecified)
inhibition [1]: -35.9% (inactive)

COC(=O)c1cc(C(=O)NC(C)C2CC3CCC2C3)cc([N+](=O)[O-])c1 (stereo unspecified)
inhibition [1]: -11.2% (inactive)

CCn1c(=S)sc2c(=O)n(CC(=O)Nc3cccc(Br)c3)c(C)nc21
inhibition [1]: -3.6% (inactive)

CN(C)CCCn1c(SCc2ccc(Cl)cc2)nnc1-c1ccncc1
inhibition [1]: 24% (inactive)

O=C(COC(=O)C1CC2C=CC1C2)Nc1ccccc1 (stereo unspecified)
inhibition [1]: -9.6% (inactive)

COc1cccc(C(=O)Nc2nnc(S(=O)(=O)N3CCCCC3)s2)c1
inhibition [1]: 9.5% (inactive)

CCOC(=O)c1sc2nc(C)[nH]c(=O)c2c1C
inhibition [1]: 21.7% (inactive)

CN(C)CCN(C(=O)C1=COCCO1)c1nc2ccc(Cl)cc2s1
inhibition [1]: 17.5% (inactive)

O=C1CCC(C(=O)N2CCCCO2)CN1Cc1cccc(C(F)(F)F)c1 (stereo unspecified)
inhibition [1]: 23.9% (inactive)

Cc1ccc(S(=O)(=O)N2CCC(C(=O)N[C@@H](C)C(=O)NCCc3ccccc3)CC2)cc1
inhibition [1]: 6.2% (inactive)

COc1ccc(Nc2cc(=O)oc3ccccc23)cc1
inhibition [1]: 11.9% (inactive)

COC1=C(N2CCOCC2)C(=O)c2ccccc2C1=O
inhibition [1]: 57.3% (active)

CCc1cc(-c2nnc(SCC(=O)NC3CC3)n2C)cs1
inhibition [1]: 24% (inactive)

COCCCNC(=O)C1CC(=O)N(c2ccc(C)cc2)C1 (stereo unspecified)
inhibition [1]: 3.4% (inactive)

COc1cc2cc(C(=O)N/N=C/c3cccc(OC)c3OC)[nH]c2cc1OC
inhibition [1]: 58.2% (active)

Cc1c(CCC(=O)O)c(=O)oc2cc3occ(-c4ccccc4)c3cc12
inhibition [1]: -4.9% (inactive)

CC(=O)N[C@@H](C)C(=O)N1CCC(n2nccc2NC(=O)CCCc2ccccc2)CC1
inhibition [1]: 10.4% (inactive)

CC(C)c1ccc2c(c1)c(SC(C)(C)C)c(CC(C)(C)C(=O)O)n2Cc1ccc(Cl)cc1
inhibition [1]: -1.6% (inactive)

Cc1nc(Nc2ccc3c(c2)OCCO3)c2nnn(Cc3ccccc3Cl)c2n1
inhibition [1]: 18.2% (inactive)

Cn1c(=O)n(C)c2cc(S(=O)(=O)N3CCCc4ccccc43)ccc21
inhibition [1]: 3.5% (inactive)

C=CCN1C(=O)C2(OCCCO2)c2cccc(Cl)c21
inhibition [1]: 19.2% (inactive)

COc1cccc(NC(=O)C2C(c3ccccc3)C2(Cl)Cl)c1 (stereo unspecified)
inhibition [1]: -7.8% (inactive)

Fc1ccc(/C=N/n2c(COc3ccccc3)n[nH]c2=S)cc1
inhibition [1]: 26.3% (inactive)

CCc1ccc(-c2cc(C)no2)cc1S(=O)(=O)NCCc1ccc(S(N)(=O)=O)cc1
inhibition [1]: 28% (inactive)

COc1ccc2[nH]c(C(=O)N/N=C/c3cc(OC)c(OC)c(OC)c3)cc2c1
inhibition [1]: 14.1% (inactive)

Cc1ccc(NC(=S)N(CCCN2CCC(C)CC2)Cc2ccco2)cc1
inhibition [1]: 53.6% (active)

CC1CCN(C(=O)/C(=C\c2ccccc2F)NC(=O)c2ccccc2)CC1
inhibition [1]: 18.5% (inactive)

Cc1ccc(-c2ccnc3[nH]n(-c4ccccc4)c(=O)c23)cc1
inhibition [1]: 60% (active)
